Outcome and AC50 data for four compounds are collected here from PubChem BioAssay (EPA / NIEHS).

Read-out in experiment [1]: Macrophage colony-stimulating factor (MCSF), CSF1 (gene 1435)
The experiment in a line: BSK_hDFCGF_MCSF: BioMAP Diversity Plus: hDFCGF Assay for Macrophage colony-stimulating factor (MCSF) Biomarker Activity (AID 2283060). The settings on record: primary human foreskin fibroblasts; actives raise or lower the signal. Put shortly: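 M-CSF levels read by ELISA at 24 h post-dosing in human skin fibroblasts. Parallel cultures stained with SRB assessed cytotoxicity at the same time point; response fitted in both directions against the DMSO baseline.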

Experiment [2] can be described thus: BSK_hDFCGF_SRB: Viability Assessment in the BioMAP Diversity Plus: hDFCGF Assay (AID 2283061).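 Further: cells exposed to compound for 24 h before the read.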 The note with it: primary human foreskin fibroblasts. Put shortly: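 Viability was read as total protein: after 10% TCA fixation, wells were stained with 0.1% sulforhodamine B and read at 560 nm. Primary human foreskin fibroblasts were dosed for 24 h, with bidirectional fitting versus DMSO.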

Read-out in experiment [3]: TIMP metallopeptidase inhibitor 1 (TIMP1), TIMP1 (gene 7076)
Briefly: BSK_hDFCGF_TIMP1: BioMAP Diversity Plus: hDFCGF Assay for TIMP metallopeptidase inhibitor 1 (TIMP1) Biomarker Activity (AID 2283062). The settings on record: primary human foreskin fibroblasts; actives raise or lower the signal. Put shortly:
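TIMP-1 measured by ELISA 24 h after chemical dosing of primary human skin fibroblasts, with gain or loss fitted relative to DMSO. Parallel SRB staining (560 nm) monitored overt cytotoxicity.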

Read-out in experiment [4]: Monokine induced gamma interferon (MIG), CXCL9 (gene 4283)
The experiment in a line: BSK_hDFCGF_MIG: BioMAP Diversity Plus: hDFCGF Assay for Monokine induced gamma interferon (MIG) Biomarker Activity (AID 2283063). The settings on record: primary human foreskin fibroblasts; actives raise or lower the signal. A digest of the protocol:
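Human primary foreskin fibroblasts in the hDFCGF system, exposed to test chemical for 24 h; MIG measured by ELISA. Bidirectional curve fitting against DMSO negative control as activity baseline.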

Read-out in experiment [5]: Matrix Metallopeptidase 1 (MMP1), MMP1 (gene 4312)
Briefly: BSK_hDFCGF_MMP1: BioMAP Diversity Plus: hDFCGF Assay for Matrix Metallopeptidase 1 (MMP1) Biomarker Activity (AID 2283064). The note with it: primary human foreskin fibroblasts; actives raise or lower the signal. Put shortly:
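Primary human foreskin fibroblasts exposed to chemicals for 24 h; MMP1 measured by ELISA. Cytotoxicity tracked by SRB staining in parallel cultures; bidirectional fit relative to DMSO.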

Read-out in experiment [6]: Vascular cell adhesion molecule 1 (VCAM1), VCAM1 (gene 7412)
Briefly: BSK_hDFCGF_VCAM1: BioMAP Diversity Plus: hDFCGF Assay for Vascular cell adhesion molecule 1 (VCAM1) Biomarker Activity (AID 2283065).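 On AC50: VCAM-1 protein level quantified by ELISA after 24 h chemical exposure.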 The settings on record: primary human foreskin fibroblasts; actives raise or lower the signal. Put shortly: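 ELISA readout of VCAM-1 on human dermal fibroblast primary cultures, 24 h after chemical exposure. Gain or loss of signal fitted in both directions against DMSO baseline.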

Read-out in experiment [7]: Plasminogen activator inhibitor-1 (PAI1), SERPINE1 (gene 5054)
The experiment in a line: BSK_hDFCGF_PAI1: BioMAP Diversity Plus: hDFCGF Assay for Plasminogen activator inhibitor-1 (PAI1) Biomarker Activity (AID 2283066). The settings on record: primary human foreskin fibroblasts; actives raise or lower the signal. Put shortly: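 Primary dermal fibroblasts (human foreskin), hDFCGF system; compound 24 h; PAI-1 by ELISA; bidirectional fit vs DMSO control.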

Read-out in experiment [8]: Intercellular Adhesion Molecule 1 (ICAM1), ICAM1 (gene 3383)
The experiment in a line: BSK_KF3CT_ICAM1: BioMAP Diversity Plus: KF3CT Assay for Intercellular Adhesion Molecule 1 (ICAM1) Biomarker Activity (AID 2283067). The settings on record: primary human keratinocytes with fibroblasts; actives raise or lower the signal. A digest of the protocol:
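Cell-surface ICAM-1 was measured by ELISA 24 h after dosing primary human skin keratinocytes co-cultured with fibroblasts. Parallel SRB staining tracked overt cytotoxicity. Gain or loss of signal was fitted relative to DMSO.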

Read-out in experiment [9]: Interferon-gamma inducible Protein 10 (IP10), CXCL10 (gene 3627)
The experiment in a line: BSK_KF3CT_IP10: BioMAP Diversity Plus: KF3CT Assay for Interferon-gamma inducible Protein 10 (IP10) Biomarker Activity (AID 2283068). The settings on record: primary human keratinocytes with fibroblasts; actives raise or lower the signal. A digest of the protocol:
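Human keratinocyte plus foreskin fibroblast primary co-culture exposed to test chemical for 24 h; IP-10 measured by ELISA. Concentration-response fitted bidirectionally against DMSO control as baseline.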

A short description of experiment [10]: BSK_KF3CT_SRB: Viability Assessment in the BioMAP Diversity Plus: KF3CT Assay (AID 2283069).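 Further: total protein by sulforhodamine B staining as a cytotoxicity measure; read 24 h after compound addition.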 The settings on record: primary human keratinocytes with fibroblasts. Put shortly:
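Human keratinocyte and foreskin fibroblast co-culture exposed to chemical for 24 h. Total protein measured in parallel cultures by 0.1% sulforhodamine B staining after 10% TCA fixation, read at 560 nm; bidirectional fit relative to DMSO.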

Read-out in experiment [11]: Interleukin-1 alpha (IL1a), IL1A (gene 3552)
The experiment in a line: BSK_KF3CT_IL1a: BioMAP Diversity Plus: KF3CT Assay for Interleukin-1 alpha (IL1a) Biomarker Activity (AID 2283070). The settings on record: primary human keratinocytes with fibroblasts; actives raise or lower the signal. A digest of the protocol: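 Primary human keratinocyte plus foreskin fibroblast co-culture, dosed and measured at 24 h in 96-well plates. IL-1a level quantified by ELISA; bidirectional fit relative to DMSO.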

Read-out in experiment [12]: TIMP metallopeptidase inhibitor 2 (TIMP2), TIMP2 (gene 7077)
The experiment in a line: BSK_KF3CT_TIMP2: BioMAP Diversity Plus: KF3CT Assay for TIMP metallopeptidase inhibitor 2 (TIMP2) Biomarker Activity (AID 2283071). The settings on record: primary human keratinocytes with fibroblasts; actives raise or lower the signal. A digest of the protocol:
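Cells: human keratinocytes co-cultured with foreskin fibroblasts. Treat with chemical, 24 h. Measure TIMP-2 by ELISA; fit curves bidirectionally vs DMSO baseline.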

Read-out in experiment [13]: C-C motif chemokine 2 (Homo sapiens) (UniProt P13500)
The experiment in a line: BSK_KF3CT_MCP1: BioMAP Diversity Plus: KF3CT Assay for Monocyte Chemoattractant Protein 1 (MCP1/CCL2) Biomarker Activity (AID 2283073). The settings on record: primary human keratinocytes with fibroblasts; actives raise or lower the signal. A digest of the protocol: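 ELISA read-out of MCP-1, 24 h post-dose, in primary human skin keratinocytes co-cultured with fibroblasts. Parallel SRB staining monitors cytotoxicity; changes fitted both directions relative to DMSO.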

Read-out in experiment [14]: urokinase plasminogen activator (uPA), PLAU (gene 5328)
Briefly: BSK_KF3CT_uPA: BioMAP Diversity Plus: KF3CT Assay for urokinase plasminogen activator (uPA) Biomarker Activity (AID 2283075). The note with it: primary human keratinocytes with fibroblasts; actives raise or lower the signal. A digest of the protocol:
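Primary human keratinocyte/foreskin fibroblast co-culture exposed to chemical; uPA measured by ELISA at 24 h. Bidirectional fit versus DMSO, with parallel SRB total-protein staining for cytotoxicity.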

Read-out in experiment [15]: CD40, CD40 (gene 958)
The experiment in a line: BSK_LPS_CD40: BioMAP Diversity Plus: LPS Assay for CD40 Biomarker Activity (AID 2283076). The note with it: primary human HUVEC with PBMC; actives raise or lower the signal. Put shortly:
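In the LPS system of human endothelial cells with peripheral blood mononuclear cells, CD40 levels were read by ELISA 24 h post-treatment. Signal changes in either direction were fitted against the DMSO baseline, with parallel SRB protein staining.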

Read-out in experiment [16]: E-selectin (Homo sapiens) (UniProt P16581)
The experiment in a line: BSK_LPS_Eselectin: BioMAP Diversity Plus: LPS Assay for Eselectin Biomarker Activity (AID 2283077). The note with it: primary human HUVEC with PBMC; actives raise or lower the signal. Put shortly: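 E-selectin ELISA on LPS-stimulated endothelial cell/PBMC co-cultures, read 24 h post-treatment; gains and losses fitted against DMSO. Parallel SRB staining (0.1% SRB after 10% TCA fixation, 560 nm) flags overt cytotoxicity.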

Read-out in experiment [17]: Interleukin-8 (IL8), CXCL8 (gene 3576)
Briefly: BSK_LPS_IL8: BioMAP Diversity Plus: LPS Assay for Interleukin-8 (IL8) Biomarker Activity (AID 2283078). The note with it: primary human HUVEC with PBMC; actives raise or lower the signal. A digest of the protocol:
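ELISA read-out of IL-8 after 24 h chemical treatment of LPS-activated endothelial/PBMC human primary co-cultures. Changes either up or down relative to DMSO; overt cytotoxicity checked by sulforhodamine B staining in parallel wells.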

Experiment [18] can be described thus: BSK_LPS_SRB: Viability Assessment in the BioMAP Diversity Plus: LPS Assay (AID 2283079).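 Further: total protein by sulforhodamine B absorbance as a cytotoxicity measure; measured one day after compound addition.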 The note with it: primary human HUVEC with PBMC. A digest of the protocol:
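SRB viability endpoint: cells fixed with 10% TCA, stained with 0.1% SRB, read at 560 nm, 24 h post-dose. HUVEC/PBMC co-culture; signal change in either direction scored relative to DMSO.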

Read-out in experiment [19]: Matrix Metallopeptidase 9 (MMP9), MMP9 (gene 4318)
Briefly: BSK_KF3CT_MMP9: BioMAP Diversity Plus: KF3CT Assay for Matrix Metallopeptidase 9 (MMP9) Biomarker Activity (AID 2283074). The settings on record: primary human keratinocytes with fibroblasts; actives raise or lower the signal. Put shortly:
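Human keratinocyte and foreskin fibroblast co-culture exposed to chemicals for 24 h; MMP9 biomarker measured by ELISA, bidirectional fitting relative to DMSO; cytotoxicity tracked by SRB total protein staining in parallel cultures.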

Read-out in experiment [20]: Interleukin-1 alpha (IL1a), IL1A (gene 3552)
Briefly: BSK_LPS_IL1a: BioMAP Diversity Plus: LPS Assay for Interleukin-1 alpha (IL1a) Biomarker Activity (AID 2283080). The settings on record: primary human HUVEC with PBMC; actives raise or lower the signal. A digest of the protocol: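 Readout is IL-1a level by ELISA, 24 h post-dose, fitted as gain or loss relative to DMSO. System: LPS-activated human primary co-culture of vascular endothelium and peripheral blood mononuclear cells, with parallel SRB total-protein cytotoxicity.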

Molecules are shown by their SMILES. Some compounds were tested as several samples or in several runs, with calls that do not always agree. The source made the active and inactive calls. How the source made its calls: active means hit-call score of the fitted dose curve at least 0.9, where 1 is the maximum; inactive means score below 0.9.

Sequence of E-selectin (Homo sapiens) (P16581 whole entry, looked up): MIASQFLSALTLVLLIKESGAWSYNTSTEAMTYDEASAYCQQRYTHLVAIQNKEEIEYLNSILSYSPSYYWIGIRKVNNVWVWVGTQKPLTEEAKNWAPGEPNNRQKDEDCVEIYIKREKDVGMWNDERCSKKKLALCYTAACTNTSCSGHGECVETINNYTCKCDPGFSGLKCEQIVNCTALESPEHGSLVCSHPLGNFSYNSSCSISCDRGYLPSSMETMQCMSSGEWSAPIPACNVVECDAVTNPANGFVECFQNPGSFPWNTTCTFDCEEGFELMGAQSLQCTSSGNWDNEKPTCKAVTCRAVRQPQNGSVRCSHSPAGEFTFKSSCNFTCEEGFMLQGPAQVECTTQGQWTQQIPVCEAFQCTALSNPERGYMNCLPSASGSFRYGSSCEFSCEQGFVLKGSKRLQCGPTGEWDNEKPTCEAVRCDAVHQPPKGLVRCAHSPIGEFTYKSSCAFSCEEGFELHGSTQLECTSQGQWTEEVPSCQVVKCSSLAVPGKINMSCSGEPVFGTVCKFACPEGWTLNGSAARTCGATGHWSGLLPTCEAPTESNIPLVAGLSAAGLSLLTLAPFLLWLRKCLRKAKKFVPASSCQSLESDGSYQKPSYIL

A word on the AC50: it is the midpoint of the concentration-response curve, whichever way the signal moves. With `O=C(O)C(F)(F)C(F)(F)C(F)(F)C(F)(F)C(F)(F)C(F)(F)C(F)(F)C(F)(F)C(F)(F)C(F)(F)C(F)(F)C(F)(F)C(F)(F)F`, the result in experiment [1], in experiment [2], in experiment [3], in experiment [4], in [5] and in [6] was inactive. Also, the outcome in [7], in experiment [8], in experiment [9], in [10], in experiment [11] and in [12] was inactive. The outcome in experiment [13], in experiment [14], in experiment [15], in [16], in [17] and in experiment [18] was inactive. Further, in experiment [17], the half-maximal activity concentration (AC50) was 2.24 µM (active).

Regarding `FC(F)(F)C(F)(F)C(F)(F)C(F)(F)C(F)(F)C(F)(F)C(F)(F)Br`, the result in experiment [1], in experiment [2], in [3], in [4], in experiment [5] and in [6] was inactive. The outcome in [7], in experiment [8], in experiment [9], in experiment [10], in experiment [11] and in experiment [12] was inactive. The result in experiment [13], in [19], in [14], in [15], in experiment [16] and in experiment [17] was inactive. Moreover, the result in experiment [18] and in [20] was inactive.

For the compound `Nc1ccc([N+](=O)[O-])cc1O`, the result in experiment [1], in [2], in experiment [3], in [4], in [5] and in experiment [6] was inactive. Besides, the result in experiment [7], in experiment [8], in [9], in experiment [10], in [11] and in experiment [12] was inactive. Also, the result in experiment [13], in experiment [14], in [15], in experiment [16], in [17] and in experiment [18] was inactive. Besides, the outcome in experiment [20] was inactive.

For the compound `CC(=O)Nc1ccc(N=Nc2cc(C)ccc2O)cc1`, the AC50 in [1] was 30.8 µM (active); in experiment [4], 33.8 µM (active); in experiment [5] it was 31 µM (active); in experiment [6] it was 30.2 µM (active); in experiment [8] it was 20 µM (active); in [9] it was 34 µM (active). Moreover, the AC50 in [11] is 20 µM (active). Besides, the outcome in experiment [2], in experiment [3], in experiment [7], in experiment [10], in [12] and in experiment [13] was inactive. Also, the result in [19], in experiment [14], in [15], in experiment [16], in experiment [17] and in experiment [18] was inactive. Moreover, the result in [20] was inactive.
